A short description of assay [1]: optical density shifts of acrAB sulA E. coli – strain DRC41, OD650, 48 h, E. coli filamentation inducer project, primary screen (AID 1152).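 Further: E. coli MC1000 strain DRC41 lacking acrAB efflux pump and sulA.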 The settings on record: higher = more signal, called active from +8 up or from −8 down.
Assay [2] in a line: probe aLefty1 binding on compound microarray – biochemical, small-molecule microarray, 635/667 nm fluorescence, primary screen (AID 1153).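 Further: score merges spot fluorescence with signal-to-noise ratio from the scanned slide images.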 The settings on record: higher = more signal.
The nature of assay [3]: plasmodial surface anion channel blockers, osmotic lysis – cell-based, P. falciparum Indochina, OD700, 1 h, primary screen (AID 1154). The settings on record: P. falciparum Indochina infected RBC osmotic lysis, higher = more signal, called active from +8 up or from −8 down.
A short description of assay [4]: plasmodial surface anion channel blockers, osmotic lysis – cell-based, P. falciparum Indochina, OD700, 2 h, primary screen (AID 1155).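 Further: lysis reports solute entry through the parasite surface anion channel PSAC.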 The settings on record: P. falciparum Indochina infected erythrocytes, higher = more signal, called active from +8 up or from −8 down.
Assay [5] is described as follows: changes in parasitized red cell lysis, either direction – P. falciparum Indochina, OD700, 3 h, PSAC antagonist project, primary screen (AID 1156). The settings on record: P. falciparum-infected erythrocytes, osmotic lysis, higher = more signal, called active from +8 up or from −8 down.
A short description of assay [6]: plasmodial surface anion channel blockers, osmotic lysis – cell-based, P. falciparum Indochina, OD700, 18 h, primary screen (AID 1157). The settings on record: P. falciparum Indochina infected erythrocytes, osmotic lysis OD700, 18 h; higher = more signal, called active from +8 up or from −8 down.
Assay [7] in a line: S6 kinase pathway phospho-S6 level changes – cell-based, A549, cytoblot, luminescence, serum-stimulated, primary screen (AID 1158).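 Further: serum-stimulated A549 lung adenocarcinoma cells; signal is phosphorylated S6 detected by cytoblot immunostaining with HRP secondary.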 The settings on record: 5 h, higher = more signal.
The target in assay [8] is NADPH oxidase 2 (Homo sapiens) (UniProt P04839). Kind of assay: compounds shifting NOX2 Amplex Red fluorescence – cell-based, HEK293-NOX2, PMA-stimulated, NOX inhibitor project, primary screen (AID 1159). Further: test concentration not given here. The settings on record: 45 min, higher = more signal, called active from +8 up or from −8 down.
Chain of NADPH oxidase 2 (Homo sapiens) (P04839 whole entry, looked up): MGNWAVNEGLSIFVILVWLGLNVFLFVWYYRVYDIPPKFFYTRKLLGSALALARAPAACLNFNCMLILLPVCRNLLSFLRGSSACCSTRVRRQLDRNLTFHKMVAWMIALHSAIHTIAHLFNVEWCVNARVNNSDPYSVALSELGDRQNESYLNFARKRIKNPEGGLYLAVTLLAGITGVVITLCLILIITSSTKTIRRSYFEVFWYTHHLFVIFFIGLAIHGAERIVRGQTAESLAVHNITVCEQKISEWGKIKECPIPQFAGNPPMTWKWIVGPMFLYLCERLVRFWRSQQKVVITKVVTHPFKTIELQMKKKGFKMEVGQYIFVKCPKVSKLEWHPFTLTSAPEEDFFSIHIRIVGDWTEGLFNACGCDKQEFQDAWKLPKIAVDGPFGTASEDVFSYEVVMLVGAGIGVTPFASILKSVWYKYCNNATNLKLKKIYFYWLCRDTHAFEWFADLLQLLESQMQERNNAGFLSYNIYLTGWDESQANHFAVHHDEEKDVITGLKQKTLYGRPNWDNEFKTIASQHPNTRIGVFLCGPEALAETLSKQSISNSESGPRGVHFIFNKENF
The target in assay [9] is NADPH oxidase 4 (Homo sapiens) (UniProt Q9NPH5). Kind of assay: compounds shifting NOX4 Amplex Red fluorescence – cell-based, HEK293-NOX4, tetracycline-induced, NOX inhibitor project, primary screen (AID 1160). The settings on record: HEK293-NOX4, Amplex Red H2O2 fluorescence, 45 min; higher = more signal, called active from +8 up or from −8 down.
Chain of NADPH oxidase 4 (Homo sapiens) (Q9NPH5 whole entry, looked up): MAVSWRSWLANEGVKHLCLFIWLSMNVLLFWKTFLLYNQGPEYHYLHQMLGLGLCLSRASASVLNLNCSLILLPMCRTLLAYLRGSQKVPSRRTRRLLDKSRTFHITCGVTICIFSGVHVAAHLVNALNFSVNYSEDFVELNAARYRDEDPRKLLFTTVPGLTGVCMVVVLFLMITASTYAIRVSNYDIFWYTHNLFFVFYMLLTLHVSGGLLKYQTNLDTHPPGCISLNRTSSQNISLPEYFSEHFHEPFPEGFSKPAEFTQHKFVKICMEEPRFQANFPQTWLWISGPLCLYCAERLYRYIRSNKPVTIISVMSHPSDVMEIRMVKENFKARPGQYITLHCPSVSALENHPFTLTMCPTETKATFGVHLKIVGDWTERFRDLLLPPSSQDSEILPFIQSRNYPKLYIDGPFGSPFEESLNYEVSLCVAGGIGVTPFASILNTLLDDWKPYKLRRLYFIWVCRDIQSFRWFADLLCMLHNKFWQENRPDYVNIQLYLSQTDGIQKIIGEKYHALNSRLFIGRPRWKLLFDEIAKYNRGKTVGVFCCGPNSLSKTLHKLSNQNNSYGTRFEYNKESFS
Assay [10] deals with NADPH oxidase 5 (Homo sapiens) (UniProt Q96PH1). Description: compounds shifting NOX5 Amplex Red fluorescence – cell-based, HEK293-NOX5, NOX inhibitor project, primary screen (AID 1161). The settings on record: HEK293-NOX5, ionomycin, 45 min, higher = more signal.
Chain of NADPH oxidase 5 (Homo sapiens) (Q96PH1 whole entry, looked up): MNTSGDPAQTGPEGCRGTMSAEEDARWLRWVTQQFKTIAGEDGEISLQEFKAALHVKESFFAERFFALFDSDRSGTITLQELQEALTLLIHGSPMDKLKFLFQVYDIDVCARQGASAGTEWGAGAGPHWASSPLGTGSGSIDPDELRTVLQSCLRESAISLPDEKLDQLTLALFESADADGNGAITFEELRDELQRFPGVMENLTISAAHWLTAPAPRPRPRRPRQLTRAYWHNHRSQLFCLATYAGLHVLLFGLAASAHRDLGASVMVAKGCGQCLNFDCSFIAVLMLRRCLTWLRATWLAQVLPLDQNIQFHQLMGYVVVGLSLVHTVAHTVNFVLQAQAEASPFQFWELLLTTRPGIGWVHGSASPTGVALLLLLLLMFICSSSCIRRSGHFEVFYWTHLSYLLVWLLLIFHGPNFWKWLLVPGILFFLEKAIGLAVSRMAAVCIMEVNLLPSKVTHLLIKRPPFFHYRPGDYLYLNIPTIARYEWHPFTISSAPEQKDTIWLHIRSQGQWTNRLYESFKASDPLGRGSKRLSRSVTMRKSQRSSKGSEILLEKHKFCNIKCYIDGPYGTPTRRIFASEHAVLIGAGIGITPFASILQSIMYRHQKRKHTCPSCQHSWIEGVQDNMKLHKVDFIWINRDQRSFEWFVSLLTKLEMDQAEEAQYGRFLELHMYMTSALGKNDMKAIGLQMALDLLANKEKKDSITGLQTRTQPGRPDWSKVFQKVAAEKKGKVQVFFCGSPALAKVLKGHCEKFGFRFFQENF
Assay [11] can be described thus: compound effects on lung adenocarcinoma cell viability – A549, calcein-AM fluorescence, 48 h, basal, profiling panel (AID 1162). Further: test concentration not given here. The settings on record: higher = more signal.
Assay [12] in a line: compound effects on differentiated 3T3-L1 adipocyte viability – cell-based, 3T3-L1 adipocytes, calcein-AM fluorescence, 48 h, basal, profiling panel (AID 1163). Further: test concentration not given here. The settings on record: 3T3-L1 adipocytes viability, higher = more signal.
Assay [13] in a line: compound effects on hepatocellular carcinoma cell viability – HepG2, calcein-AM fluorescence, 48 h, basal, profiling panel (AID 1164). Further: test concentration not given here. The settings on record: higher = more signal.
Assay [14] in a line: compound effects on multiple myeloma cell viability – MM1S, calcein-AM fluorescence, 48 h, basal, profiling panel (AID 1165).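 Further: viability of MM1S multiple myeloma cells under basal unstimulated conditions; test concentration not given here.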 The settings on record: higher = more signal.
Assay [15] can be described thus: calcein-AM signal in unstimulated myeloma cells – cell-based, calcein-AM fluorescence, 48 h, PK04 Diversity Set, profiling panel (AID 1166).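 Further: cells grown under basal conditions without added stimulus; test concentration not given here.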 The settings on record: RPMI8226 myeloma viability, higher = more signal.
The nature of assay [16]: JC-1 mitochondrial signal, unstimulated HepG2 cells – cell-based, JC-1 fluorescence, 24 h, 100 nL compound, profiling panel (AID 1167). Further: test concentration not given here. The settings on record: HepG2 mitochondrial potential, higher = more signal.
Assay [17] can be described thus: JC-1 mitochondrial signal, unstimulated adipocytes – cell-based, JC-1 fluorescence, 3T3-L1 adipocytes, 24 h, 100 nL compound, profiling panel (AID 1168). Further: test concentration not given here. The settings on record: JC-1 mitochondrial fluorescence, higher = more signal, called active from +8 up or from −8 down.
A short description of assay [18]: JC-1 mitochondrial signal, unstimulated myeloma cells – cell-based, JC-1 fluorescence, RPMI8226, 24 h, 100 nL compound, profiling panel (AID 1169). Further: test concentration not given here. The settings on record: JC-1 mitochondrial potential fluorescence, higher = more signal.
The nature of assay [19]: JC-1 mitochondrial signal, unstimulated MM1S myeloma – cell-based, JC-1 fluorescence, 24 h, 100 nL compound, profiling panel (AID 1170). Further: test concentration not given here. The settings on record: MM1S mitochondrial potential, higher = more signal.
A short description of assay [20]: resazurin metabolic signal in A549 cells – cell-based, resazurin fluorescence, 24 h, PK04 Diversity Set, profiling panel (AID 1171). Further: test concentration not given here. The settings on record: A549 viability, higher = more signal, called active from +8 up or from −8 down. (In general: Alamar Blue is a resazurin reagent that responds to reducing activity.)

Calls of active or inactive are those of the source.

On to `O=C(c1ccccc1)N1Cc2ccccc2C[C@@]2(COC(c3ccc(OCCCO)cc3)=N2)C1=O`, for which the z-score in assay [1] is -0.298 (inactive); in assay [3], 15.2 (active); in [4] it was 1.26 (inactive); in assay [5] it was 4.66 (inactive); in assay [6] it was 0.498 (inactive); in assay [7] it was -0.107. In addition, the z-score is 0.137 (inactive) in assay [8]; -0.302 (inactive) in [9]; -0.983 in assay [10]; 0.603 in assay [11]; 0.697 in assay [12]; 0.81 in [13]. Moreover, the z-score was -0.516 in [14]; 0.0855 in [15]; 1.47 in [16]; -0.768 (inactive) in assay [17]; -0.676 in [18]; 0.392 in assay [19]. The z-score in assay [20] was 2.08 (inactive). The compound also returned a composite z-score in [2] of 0.39.

Take `CC(C)C(=C=CC[C@H](O)c1ccc(OCCO)cc1)CCO`: the z-score in assay [1] was -0.595 (inactive); in [3], 9.47 (active); in [4], 1.99 (inactive); in assay [5], 1.11 (inactive); in [6] it was 0.553 (inactive); in [7], -0.365. Moreover, the z-score in [8] was -1.06 (inactive); in assay [9] it was -0.581 (inactive); in [10], -1.96; in assay [11] it was 0.421; in assay [12] it was 0.799; in [13] it was 0.101. Besides, the z-score is -3.35 in [14]; -2.14 in assay [15]; -1.55 in assay [16]; -0.722 (inactive) in assay [17]; -0.881 in [18]; -0.0147 in [19]. Also, the z-score in assay [20] was 1.05 (inactive). In assay [2], this compound had a composite z-score of 0.0945.

On to `COC(=O)[C@@]1(Cc2ccc(F)cc2)[C@H]2c3cc(C(=O)N(C)C)n(Cc4cc(F)c(F)c(F)c4)c3C[C@H]2CN1C(=O)c1ccccc1`, for which the z-score was -1.42 (inactive) in assay [1]; 4.21 (inactive) in [3]; 0.548 (inactive) in assay [4]; 0.365 (inactive) in assay [5]; 1.16 (inactive) in assay [6]; -0.359 in assay [7]. Besides, the z-score in assay [8] is 0.525 (inactive); in [9], 2.18 (inactive); in assay [10] it was 1.26; in [11] it was -0.917; in assay [12], -0.147; in assay [13] it was 0.178. The z-score in assay [14] is -0.711; in [15], -1.93; in assay [16] it was 0.345; in assay [17] it was -1.26 (inactive); in [18] it was -0.803; in [19] it was -1.75. In assay [20], the z-score was -2.68 (inactive). Also, in assay [2], the composite z-score was 0.5.

As for `COc1ccc(CCNC(=O)[C@@]2(Sc3ccc(C)cc3)CC(=O)N(C(C)C)[C@@H]2c2ccc(CO)cc2I)cc1`, the z-score in assay [1] is -0.0322 (inactive); in [3] it was 5.56 (inactive); in [4], 0.428 (inactive); in assay [5], 0.445 (inactive); in [6], -0.135 (inactive); in [7] it was 0.394. Also, the z-score is 0.446 (inactive) in assay [8]; -0.641 (inactive) in assay [9]; 1.22 in assay [10]; 1.68 in assay [11]; 0.345 in assay [12]; 0.0217 in [13]. For the same compound, the z-score is -3.07 in [14]; -2.32 in assay [15]; 0.529 in assay [16]; -0.139 (inactive) in assay [17]; -0.686 in assay [18]; -0.942 in assay [19]. The z-score in assay [20] is -0.192 (inactive). Further, the composite z-score in assay [2] was -0.104.

Turning to `CO[C@H]1O[C@H](CO)[C@@H](OC(=O)Nc2ccc(C(F)(F)F)cc2)[C@H](OC(=O)Nc2ccc3c(c2)OCO3)[C@@H]1OC(=O)Nc1ccc2c(c1)OCO2`, the z-score was -0.112 (inactive) in assay [1]; 25.8 (active) in assay [3]; 15.3 (active) in [4]; 3.6 (inactive) in assay [5]; 1.77 (inactive) in [6]; -0.176 in assay [7]. Moreover, the z-score was -0.794 (inactive) in assay [8]; -0.393 (inactive) in [9]; -0.486 in [10]; -0.903 in [11]; 0.102 in [12]; -1.81 in assay [13]. Also, the z-score in assay [14] is -3.42; in [15], -3.51; in assay [16] it was -1.62; in assay [17], -0.855 (inactive); in [18], -1.32; in assay [19], -1.36. Also, in assay [20], the z-score is -1.99 (inactive). Also, the composite z-score in assay [2] is 0.199.

As for `O=C1C[C@@](C(=O)NCC(F)(F)F)(c2ccc([N+](=O)[O-])cc2)[C@@H](c2ccc(CO)cc2I)N1C1CCCCC1`, the z-score is -0.629 (inactive) in [1]; 16.9 (active) in [3]; 1.79 (inactive) in assay [4]; 2.56 (inactive) in assay [5]; 0.599 (inactive) in [6]; -0.417 in assay [7]. For the same compound, the z-score in [8] is 0.979 (inactive); in [9], -0.0876 (inactive); in assay [10], 0.612; in [11], -0.0922; in assay [12], 0.665; in assay [13], -0.644. In addition, the z-score was -2.28 in assay [14]; -1.65 in [15]; 0.548 in assay [16]; -0.226 (inactive) in [17]; -0.521 in assay [18]; -1.02 in assay [19]. The z-score in assay [20] is 0.324 (inactive). In addition, the composite z-score in [2] was 0.165.

As for `CCOC(=O)C[C@H]1[C@H](OC(=O)c2ccc(C(=O)c3ccccc3)cc2)[C@@H](NC(=O)c2ccc3ccccc3n2)c2cc(OCCCO)ccc2N1C(=O)c1ccccc1`, the z-score in assay [1] was -0.983 (inactive); in [3], 0.839 (inactive); in [4], -0.136 (inactive); in [5] it was -0.883 (inactive); in assay [6], -0.232 (inactive); in assay [7], -0.322. Moreover, the z-score in [8] was 0.34 (inactive); in assay [9], 1.06 (inactive); in assay [10], 1.2; in assay [11], -0.851; in assay [12] it was 0.824; in assay [13], 0.376. Moreover, the z-score in assay [14] was -0.67; in assay [15], -0.705; in assay [16], 1.11; in assay [17] it was -0.966 (inactive); in [18] it was 0.484; in [19], -0.318. Further, in assay [20], the z-score was 0.154 (inactive). The compound also displayed a composite z-score in [2] of -0.0683.

Regarding `COc1cc2c(cc1OC)CN(C(=O)[C@H]1[C@@H]3C(=O)O[C@@H](c4ccccc4)[C@@H](c4ccccc4)N3[C@@H](c3ccc(O)cc3)[C@]13C(=O)Nc1ccccc13)CC2`, the z-score in assay [1] was -0.444 (inactive); in assay [3] it was 0.734 (inactive); in [4], -0.397 (inactive); in assay [5] it was -0.473 (inactive); in [6], 0.801 (inactive); in [7], 0.0493. Besides, the z-score in assay [8] is 0.96 (inactive); in assay [9], 0.754 (inactive); in [10], 1.37; in assay [11] it was -0.214; in [12], -0.843; in assay [13], 0.394. Further, the z-score was -0.723 in assay [14]; -1.47 in assay [15]; -1.2 in [16]; 0.977 (inactive) in assay [17]; -0.542 in assay [18]; -0.594 in assay [19]. The z-score in assay [20] is -0.0574 (inactive). Besides, in [2], the composite z-score came to 0.0036.
